From PubChem BioAssay
Sampled rows, rich in hits. Any-hit rate of the full collection: about 6.5%.
Lassa entry inh = inhibitors of Lassa virus binding or cell entry; Lassa virus pseudotype entry inhibition, cell reporter; Potency, µM (series often up to 37.9 µM), hits mostly inhibitors; hit rate 1.2% among 300,000; calls by dose curve; tested in HEK293 cells; further: nearly all actives have a fitted effect of over 50% in size
HCMV inh = human cytomegalovirus inhibition | AID 1259415 | hit rate 4.5% among 410,000 | HFF cells, HCMV-luciferase reporter, 72 h; hits give low values | activity change, negative = inhibition, % at 57.5 µM; in the data active means activity change below about -60%; inconclusive means no clear call, values can overlap the other calls; inactive means above about -39%
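HFF cells seeded 16 h at 37C, treated with compounds, infected with luciferase-reporter HCMV at MOI 1 PFU/cell; luciferase read at 72 h post infection, normalized to buffer-only and Salinomycin controls.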
VACV mCherry inh = inhibitors of vaccinia virus infection (mCherry reporter signal); Vaccinia virus mCherry reporter infection, fluorescence; Potency, µM (top dose mostly 36.5 µM), most hits filed as inhibitors; hit rate 0.63% among 310,000; AID 720579; calls by dose curve; tested in A549 cells; further: nearly all actives have a fitted effect of over 35% in size
Marburg entry inh = Marburg virus entry inhibition | Potency, µM (titrated, usually from 37.8 µM), usual class: inhibitors | Marburg virus pseudotyped entry inhibition, cell reporter | hit rate 1.8% among 300,000 | AID 540276; calls by dose curve; tested in HEK293 cells
VACV Venus inh = inhibitors of vaccinia virus (Venus reporter); AID 720580; Vaccinia virus Venus reporter expression, fluorescence; hit rate 0.46% among 330,000; Potency, µM (titrated, usually from 36.5 µM), most hits filed as inhibitors; calls by dose curve; tested in A549 cells; further: nearly all actives have a fitted effect of over 30% in size
FMDV antiviral = foot and mouth disease virus antiviral activity. FMDV antiviral cell-based qHTS. Potency, µM (highest dose often 57.9 µM), usual class: inhibitors. hit rate 1.2% among 410,000; calls by dose curve; tested in HEK293T cells; further: read-out not given here; nearly all actives have a fitted effect of over 45% in size
Hits are given with their value; – = inactive; ? = inconclusive; · = no result given; + = active, no number; ! = a repeat was not active.

SMILES	Lassa entry inh	HCMV inh	VACV mCherry inh	Marburg entry inh	VACV Venus inh	FMDV antiviral
Cc1ccc(-n2nnnc2SCc2nnc(-c3ccccc3Br)o2)c(C)c1	?	-64	–	?	–	·
O=C1OCC(CO)(CO)N=C1NNc1ccccc1Cl	–	-66	–	–	–	·
N[C@H](C(=O)O)[C@H](Cc1ccccc1)C(=O)O	–	·	·	–	·	·
COC(=O)C[C@H]1C[C@@H]2c3cc(NS(=O)(=O)c4cccc(OC)c4)ccc3O[C@@H]2[C@@H](CO)O1	·	–	–	·	–	–
COC(=O)C1=C(c2cc3ccccc3s2)C[C@@H]2CC[C@H]1N2C(=O)NC1CC1	·	-63	–	·	–	–
c1ccc(N2CCN(c3nnc(Cc4cccnc4)c4ccccc34)CC2)nc1	–	?	·	–	·	10µM
C[C@H]1CN([C@@H](C)CO)C(=O)CCCn2cc(nn2)CO[C@@H]1CN(C)S(=O)(=O)c1ccc(F)cc1	·	–	·	·	·	·
Cc1ccc(C)c(CN2C[C@H](Sc3nc4ccccc4[nH]3)C[C@H]2C(=O)N2CCCN(C)CC2)c1	·	·	–	·	–	–
Cc1ccc2nc(-c3ccncc3)c(NC3CCCCC3)n2c1	–	–	–	–	–	–
O=C(NCc1ccccc1)[C@@H]1C[C@H]1[C@@H](NP(=O)(c1ccccc1)c1ccccc1)c1ccccc1	1.8µM	–	–	?	–	–
Cc1ccc(C2(c3ccccc3)NC(=O)N(CC(=O)N3CC(=O)Nc4ccccc43)C2=O)cc1C (stereo not given)	·	–	·	·	·	–
Cc1sc(NC(=O)Cn2c(=O)oc3ccccc32)nc1-c1ccc(Cl)cc1	–	-61	–	–	–	–
Cc1ccc2c(c1)/C(=C/c1ccccc1F)C(=O)N2	·	–	–	·	–	–
COC(=O)C1=C(c2ccc(OC(F)(F)F)cc2)C[C@@H]2CC[C@H]1N2C(=O)N1CCC(C)CC1	·	-64	–	·	?	?
Cc1nc2ccccc2n1CC(=O)NC1CCCC1	–	–	–	–	–	–
COc1ccc(N2CCN(C(=O)c3ccc(-c4nc(COc5ccccc5)c(C)o4)cc3)CC2)cc1	?	–	–	·	–	–
CCCCCNC1=CC(=O)CC(c2ccccc2)C1 (stereo not given)	–	–	·	–	?	–
Cc1ccc(-c2ccnc(-n3ncc(C(=O)N4CCCCC4c4cccnc4)c3C3CC3)n2)o1 (stereo not given)	·	·	–	·	?	–
O=C(Nc1nc2ccc(S(=O)(=O)N3CCCC3)cc2s1)C1CCCCC1	–	-62	?	?	?	–
CCCOC(=O)c1ccc(Oc2cn[nH]c2-c2ccc(OCC)cc2O)cc1	7.9µM	–	?	?	?	?
Cc1cc(NC(=O)c2ccc(-c3ccccc3[N+](=O)[O-])o2)no1	·	–	·	·	·	–
Cc1ccc(/C=N/NC(=O)c2n[nH]c3c2CCCC3)cc1	?	-75	–	?	?	–
COc1ncc2nc(-c3ccccc3)c(=O)n(-c3ccccc3)c2n1	·	·	·	·	·	–
O=C(CF)NC(NC(=S)Nc1cccc([N+](=O)[O-])c1)C(Cl)(Cl)Cl (stereo not given)	–	-70	·	–	·	–
O=C(C[C@H]1C[C@H](C(=O)N2CCOCC2)[C@@]2(CCC3CCCC3)c3[nH]c4cc(-c5ccco5)ccc4c3CCN2C1=O)NCCc1ccccn1	·	–	?	–	10µM	–
SMILES	Lassa entry inh	HCMV inh	VACV mCherry inh	Marburg entry inh	VACV Venus inh	FMDV antiviral
COc1ccc(C(=O)Nc2ccc(S(=O)(=O)N(C)c3ccccc3)cc2)cc1	?	-69	–	?	–	?
Cc1cc2c(cc1C)N(C(=O)CCl)CCN2C(=O)CCl	?	–	–	?	–	8.9µM
CCCc1ccc(Oc2cn[nH]c2-c2ccc(O)c(C)c2O)cc1	–	-61	–	?	–	·
Clc1cccc[n+]1CCc1ccccc1	·	·	–	·	–	·
COC(=O)C1=C(c2ccc(OCc3ccccc3)cc2)C[C@@H]2CC[C@H]1N2C(=O)NCc1ccccc1OC	·	–	–	·	?	?
CCCNC(=O)CCn1nc(-c2ccc(C)cc2)c2ccccc2c1=O	–	-65!	–	·	–	–
Cc1ccc(C(=O)N(Cc2cc3cccc(C)c3nc2N(C)C)CC2CCCO2)cc1 (stereo not given)	·	·	–	·	–	–
O=C(Nc1cccc(NC(=O)c2ccccc2Cl)c1)c1cccs1	–	-81	–	–	–	–
Cc1ccc(/C=N/NC(=O)C2CC(=O)N(c3ccccc3)C2)s1 (stereo not given)	?	?	–	–	–	–
CCCOc1ccc(CNC(=O)c2ccc(C)c(-n3c(C)nc4cccnc43)c2)cc1	?	–	–	·	–	–
N#CC(C#N)=C1C=CC=CN1/C(=C\c1ccco1)C(=O)c1ccccc1	?	-100	?	25µM	?	?
O=C(Cc1cccc([N+](=O)[O-])c1)Nc1ccccc1	·	–	–	·	–	–
O=C(CSc1nc2c(cnn2-c2ccc(F)cc2)c(=O)[nH]1)Nc1ccc(Br)cc1	?	–	–	?	–	–
N=C(N)SCc1cn(-c2ccccc2)nc1-c1ccc(Br)cc1	?	-87	11µM	?	?	20µM
O=C(CSc1nc2ccccc2[nH]1)Nc1nc(-c2ccc(Br)cc2)cs1	?	–	?	?	?	22µM
COc1ccc(-c2cn[nH]c2-c2ccc(OC)cc2O)cc1	?	-65	?	–	–	–
CC(C)C[C@H]1COc2cc(N3CCOCC3)ccc2S(=O)(=O)N1	·	–	·	·	·	·
CCCCNC(=O)CCn1nc(-c2ccccc2)c2ccccc2c1=O	·	·	–	·	–	–
O=C(NCCC1=CCCCC1)c1c(O)nc2sccn2c1=O	–	·	–	–	–	–
CCOC(=O)CC(=O)CSc1nc2c(c(-c3cccs3)c1C#N)CCC2	·	–	–	·	–	–
CC(C)(CNC(=S)NCCc1ccccc1)CNC(=S)NCCc1ccccc1	?	-93	·	?	·	?
CCCn1c(CN(Cc2ccccc2)Cc2ccccc2)nc2c1c(=O)n(C)c(=O)n2C	–	·	–	?	–	25µM
CCCCCC[N+](C)(C)CCSSCC[N+](C)(C)CCCCCC	·	–	·	·	·	–
Fc1ccccc1NC(=S)NCCc1ccc(Cl)cc1	–	–	–	?	–	–
COc1ccc(C2Nc3ccccc3C(=O)N2c2ccc(Cl)cc2)cc1COc1ccc(NC(C)=O)cc1 (stereo not given)	·	·	–	·	–	·
SMILES	Lassa entry inh	HCMV inh	VACV mCherry inh	Marburg entry inh	VACV Venus inh	FMDV antiviral
CCOC(=O)c1c(C)nc2sc3c(=O)n(-c4ccc(C(C)=O)cc4)cnc3c2c1-c1ccc(OC)cc1	–	–	·	–	–	–
Cc1cccc(-c2nc(CN3CCCC(C(=O)N4CCN(c5cc(Cl)ccc5C)CC4)C3)c(C)o2)c1 (stereo not given)	–	–	–	?	–	?
CCCN1CNc2c(c(=O)[nH]c(=S)n2CCc2cc(Cl)cc(Cl)c2)C1	·	·	–	·	–	·
COc1cc(NS(=O)(=O)c2cc3c(cc2C)N(C)CCO3)cc(OC)c1OC	–	–	–	·	–	–
O=C1NC2c3c(I)sc(I)c3C(=O)C2O1 (stereo not given)	13µM	–	10µM	?	?	40µM
Cc1nc2ccc(NC(=O)c3ccc(S(=O)(=O)N(C)c4ccccc4)cc3)cc2s1	?	-82	?	?	?	22µM
CN(C(=O)c1ccc(NC(=O)Cc2cccc(NC(=O)C3CCCN(C(=O)CCc4ccccc4)C3)c2)cc1)C1CCCC1 (stereo not given)	·	–	–	·	?	–
N#CC1c2ccccc2-n2nncc2CN1S(=O)(=O)c1ccc(Cl)cc1 (stereo not given)	·	–	–	·	–	–
Cn1ccc(C(=O)NCC2CCC3(CCN(Cc4cc(F)cc(F)c4)CC3)O2)n1 (stereo not given)	·	·	–	·	–	–
